This is part of a sample that, as a whole, favours compounds with a hit. Of some 83,000 tested, about 20% had one in any assay.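 Single-concentration screen, 48 h exposure, 96-well plates. Endpoint: percent growth. Below 10 = active.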 Unmarked numbers belong to inactive results. Activity calls are given as the source filed them.
test system: ACHN renal; assay: NCI-60 one-dose screen, 48 h (100 = growth as untreated, 0 = no growth, -100 = all killed); conditions: 10 µM unless noted
Experimental: Growth inhibition of the ACHN human tumor cell line is measured as a screen for anti-cancer activity. Cells are grown in 96 well plates and exposed to the test compound for 48 hours. Compounds are tested at a single concentration, which is 10^-5 M for most compounds. The reported endpoint is percent growth (GI% or GIPRCNT), where numbers from 0 - 100% represent growth inhibition, and numbers from -100% - 0 represent cell death. For example, a value of 40 represents 60% growth inhibition. A value of 0 means no net growth occurred over the course of the experiment. A value of -40 indicates 40% of cells at the beginning of the experiment died by the end of the experiment. A value of -100 means all cells are dead at the end of the experiment.
NCI-60 Human Tumor Cell Lines Screen was performed using the standard one-dose NCI protocol, which is described in more detail at https://dtp.cancer.gov/discovery_development/nci-60/default.htm.
Compounds with GIPRCNT values below 10 were considered active. Activity score was based on GIPRCNT using the following formula: […]
Score is 0 for GIPRCNT values of 100 or above, 50 for GIPRCNT values of 0, and 100 for GIPRCNT values of -100.

| Compound | growth |
| --- | --- |
| Cc1cccc(N2CCN(C(=S)c3ccc4c(c3)OCO4)CC2)c1 | 43.1% |
| CC12CCC(/C(=C/NNc3ccc([N+](=O)[O-])cc3[N+](=O)[O-])C1=O)C2(C)C (stereo not given) | 34.3% |
| CCOC(=O)c1c(C)nc2ccccc2c1/C=C/c1ccc(OC)cc1 | 58.8% |
| COP(=O)(OC)c1nnn(-c2cccc([N+](=O)[O-])c2)c1C | 106% |
| C=CC1(C)C(O[Si](C)(C)C(C)(C)C)CC2C3OC(=O)NC31c1cccc3c1[C@H](C(=O)N3C)C2(C)C (stereo not given in full) | 59.6% |
| O=C1NC(=C(Cl)Cl)/C(=N/S(=O)(=O)NCCc2c[nH]c3ccccc23)N1 | 88.4% |
| C=CCN=C(N)SCCCCCCSC(N)=NCC=C | 106% |
| Cn1c(/C=C/[N+](=O)[O-])cc2ccccc21 | -29.7% (active) |
| CCOC(=O)/C=C/c1c(C)[nH]c(=O)[nH]c1=O | 1.8% (active) |
| O=C(O)C1CN(c2cccc(Cl)c2)N(c2cccc(Cl)c2)C1=O (stereo not given) | 95.6% |
| CCOC(=O)c1n[nH]n2c1nc(=O)c1cnn(C)c12 | 105% |
| O=C(Nc1ccccc1O)c1ccccc1Nc1ccnc(C(F)(F)F)c1 | 93.8% |
| N#Cc1nc2c(S(=O)(=O)c3ccccc3)c(N)n(Cc3cccnc3)c2nc1C#N | 96.2% |
| COc1cc2c(/C=C3\C(=O)Nc4ccccc43)c(C(=O)O)[nH]c2cc1C | 90.5% |
| CCc1cccc(Sc2cc(C(=O)N3Cc4ccc(OCCN(C)C)cc4C3)ccc2O)c1 | 58.2% |
| Clc1nccc2c(-c3csc(-c4c[nH]c5ccccc45)n3)c[nH]c12 | 24.4% |
| COc1ccc(NC(=O)c2ccc(C(=O)Nc3ccc(OC)cc3OC)cc2)c(OC)c1 | 71.9% |
| CN(C)c1ccc(/C=C/C(=O)c2ccccc2)cc1 | 109% |
| COc1ccc(-c2cc(C(=O)N3N=C(c4ccc(N)cc4)CC3c3ccccc3)c3ccccc3n2)cc1 (stereo not given) | 37.6% |
| CN1CCN(CCOc2ccc(-c3cnc4c(-c5ccc(C(F)(F)F)cc5)cnn4c3)cc2)CC1 | 58.8% |

| Compound | growth |
| --- | --- |
| COc1cc(-c2nc3ccc(C)cc3[nH]2)ccc1OCC(=O)N=Nc1c(O)[nH]c2ccc(Cl)cc12 | 31.4% |
| C#CCOc1ccc2ncnc(Nc3cccc(NC(=O)CCl)c3)c2c1 | 65.8% |
| NC(=O)c1ccc(NC(=O)c2oc3ccccc3c2-c2cnn(-c3ccccc3)c2)cc1 | -11.1% [50 µM] (active) |
| Cn1cc(/C=C2/C(=O)Nc3ccccc32)c2ccccc21 | 83.3% |
| CCCCCSB(SCCCCC)c1ccccc1 | 105% |
| CN1C(=O)/C(=C/c2ccc(C(=O)Nc3ncc(Cc4ccc(F)cc4)s3)cc2)SC1=S | 28% |
| COc1ccc(C2C3=C(COC3=O)N(CCO)c3cc4c(cc32)OCCO4)cc1OC (stereo not given) | 42.2% |
| C#Cc1cccc(Nc2nc3ccc([N+](=O)[O-])cc3nc2Nc2cccc(C#C)c2)c1 | -1.34% (active) |
| CCN(CC)c1ccc(N2C(=O)/C(=C/c3cccs3)SC2=S)cc1 | 94.3% |
| O=C1OCC2=C1C(c1cccc(F)c1)c1cc3c(cc1N2CCO)OCO3 (stereo not given) | 34.5% |
| CC(C)CCSc1nc(Nc2ccccc2)c(C#N)c(-c2ccccc2)n1 | -21.2% (active) |
| COc1cccc(/C=C/C(=O)c2cc3c(N)c(C(=O)Nc4cccc(Cl)c4C)sc3nc2C)c1 | 6.8% (active) |
| CCCCCCCCNc1cc2c3c(c1)CCCN3CCC2 | 30.9% |
| CCOC(=O)c1c(NC(=O)c2ccc(C(C)(C)C)cc2)sc2cc(O)ccc12 | 97.5% |
| CCOc1ccc(NC(=O)c2cc(OC)c(OC)c(OC)c2)cc1 | 55.9% |
| Cc1[nH]c(C(=O)Nc2ccc(C(N)=O)cc2NC(C)C)c(Cl)c1Cl | 96.5% |
| CCn1cc(C2=C(c3cn(C)c4ncccc34)C(=O)NC2=O)c2cccnc21 | 74.7% |
| NC(=O)c1c(NC(=O)c2ccc(Cl)cc2)sc2c1CCC(=O)C2 | 45.6% |
| COc1ccc2c(c1)c(-c1nonc1-c1c[nH]c3ccc(Br)cc13)cn2C | 43.7% |
| COc1cc(-c2cc(-c3ccc(Nc4ncnc5cc(Cl)ccc45)cc3)nc(N3CCN(C)CC3)n2)cc(OC)c1OC | 75.4% |

Source: PubChem BioAssay (NCI)
